Our source for the z-score values is PubChem BioAssay.

SMILES strings stand for the structures. Unmarked numbers belong to inactive results. Activity calls are given as the source filed them.
Further: test concentration not given here.

The first assay is described as follows: S. pombe growth modifiers, basal conditions – strain 972, OD600, 24 h, no modulator, primary screen (AID 1090).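 Further: basal condition with compound alone and no growth modifier present.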 As to conditions: S. pombe 972 growth, higher = more signal, called active from +8 up or from −8 down.
Turning to `COc1ccc([Si](C)(C)[C@H]2[C@H](CC(=O)N3Cc4ccccc4C[C@H]3CO)O[C@@]3(C(=O)N(Cc4cccc(N5CCCCC5=O)c4)c4ccccc43)[C@@H]2C)cc1`, the z-score was 0.522.

Regarding `O=C1OCC=C[C@H]2OC34C=CCN(Cn5nnc6ccccc65)C(=O)[C@H]3N(CCCCCCO)C(=O)[C@@H]4[C@@H]12` (stereo partly drawn), the z-score is -1.19. Same read-out and setting: in the case of `COCCOC(=O)N1C(=O)[C@@]2(c3cc(C#Cc4ccc(OC)cc4)ccc31)[C@H](C(=O)N1CCN(c3ncccn3)CC1)[C@H]1C(=O)O[C@H](c3ccccc3)[C@H](c3ccccc3)N1[C@@H]2c1ccccc1OCCO` it was 2.27. Still for that read-out and setting: the value for `O=C1C2C=CC(C(O)c3cc(C(F)(F)F)cc(C(F)(F)F)c3)N(Nc3ccc([N+](=O)[O-])cc3)C2C(=O)N1c1ccccc1` (stereo not drawn) was 1.15; that for `CCOC(=O)C[C@H]1[C@H](OC(=O)Cc2ccc3c(c2)OCO3)[C@@H](NC(=O)Cc2ccc(OC)cc2)c2cc(OCCCO)ccc2N1C(=O)c1ccccc1` was 0.0145; that for `O=C1NCC(=O)N2[C@@H]1C[C@@H](C(=O)O)[C@H]2c1ccc(O)cc1` was -0.498. Still for that read-out and setting: the value for `C=C(COC)/C(=C/C[C@@H](OC(=O)c1ccncc1)c1cccc(OCCO)c1)c1cnc2ccccc2c1` was -20.6 (active). With `CCOC(=O)C[C@H]1[C@H](OC(=O)c2ccccc2-c2ccccc2)[C@@H](NC(=O)c2ccc3ccccc3n2)c2cc(OCCCO)ccc2N1C(=O)c1ccc2ccccc2n1`, the z-score is -0.653. Take `[N-]=[N+]=NCc1ccccc1C[C@]1(C(=O)NCC(O)CO)N=C(c2ccc(OCCCO)cc2)O[C@H]1c1ccccc1CN=[N+]=[N-]` (stereo partly drawn): the z-score was 0.735.

Regarding `C[n+]1ccc(CCCO)cc1`, the z-score was -0.96.

In the case of `CCCC[C@@H]1C[C@H]1[C@@H](NC(=O)c1ccccc1)c1ccc(Cl)cc1`, the z-score was -1.96.

Consider `C=C(CCCC)/C(=C/C[C@@H](OC(C)=O)c1ccc(CO)o1)c1cc(C(=O)OC)ccc1OC`, for which the z-score is -0.911. Same read-out and setting: in the case of `CC(C)OC(=O)CC(=O)CC(O)c1cccc(C#N)c1` (stereo not drawn) it was -0.0003.

For the compound `COC(=O)[C@@]1(Cc2ccccc2)[C@H]2c3cc(C(=O)N4CCCC4)[nH]c3C[C@H]2CN1C(=O)c1ccccc1`, the z-score is 1.02. On the same count and under the same terms, in the case of `COc1c(C)cc(-c2cc3c(c(-c4ccccc4)n2)[Si](C(C)C)(C(C)C)OC3)cc1C` it was -0.747.

With `C=CC[C@@]1(C(=O)N2CCCCC2)N=C(c2ccc(OCCCO)cc2)O[C@@H]1c1ccccc1`, the z-score is -5.65. On the same count and under the same terms, the value for `CN(C)CCCNC(=O)[C@@H]1c2ccccc2C(=O)N(Cc2ccc(OC(F)(F)F)cc2)[C@H]1c1ccc(CO)cc1` was -1.06.

The nature of the next assay: budding yeast growth modifiers under rapamycin – strain BY4716, OD600, 96 h, primary screen (AID 1091). The following applies: S. cerevisiae BY4716 + rapamycin, higher = more signal, called active from +8 up or from −8 down.
For `COC(=O)[C@@]1(Cc2ccc(F)cc2)[C@H]2c3cc(C(=O)N4CCCC4)n(CCc4c[nH]c5ccc(OC)cc45)c3C[C@H]2CN1C(=O)c1ccccc1`, the z-score was 2.07. Turning to `COCCOC(=O)N1C(=O)[C@@]2(c3cc(C#CC4(O)CCCCCC4)ccc31)[C@H](C(=O)N1CCCCCCC1)[C@H]1C(=O)O[C@H](c3ccccc3)[C@H](c3ccccc3)N1[C@@H]2c1ccc(OCCO)cc1`, the z-score was 2.39. Same read-out and setting: in the case of `COC(=O)Cn1c(C(=O)N2CCCC2)cc2c1C[C@H]1CN(C(=O)c3ccccc3)[C@@](Cc3ccc(F)cc3)(C(=O)OC)[C@@H]21` it was -1.24; in that of `NC(=O)N1C(=O)C2C(C1=O)C1C=C(c3ccc(CO)cc3)C2C(C2CC2)N1Cc1sc2ccccc2c1Cl` (stereo not drawn), 0.266; in that of `CC=CC(O)C1C=CC2C(=O)N(C)C(=O)C2N1Nc1ccc([N+](=O)[O-])cc1[N+](=O)[O-]` (stereo not drawn), 1.67. The same measure, in the same setting: in the case of `CN(C)CCCNC(=O)[C@@]1(c2ccc([N+](=O)[O-])cc2)CC(=O)N(CC23CC4CC(CC(C4)C2)C3)[C@@H]1c1ccc(CO)cc1` it was -4.03. Same read-out and setting: in the case of `C=CC1c2cc(O)c(OC)cc2CCN1Cc1sc2ccccc2c1Cl` (stereo not drawn) it was -0.399; in that of `CC(C)C(=C=CC[C@@H](O)c1ccccc1OCCO)C[C@@H](O)COCc1ccccc1`, -3.68; in that of `C=CCN1C(=O)[C@]2(CC=C)N=C(c3ccc(OCCCO)cc3)O[C@@H]2c2ccccc21`, 0.164.

As to `Cc1ccc(S[C@]2(C(=O)NCc3ccccc3)CC(=O)N(C(C)C)[C@@H]2c2ccc(CO)cc2I)cc1`, the z-score is 0.317. The same measure, in the same setting: the value for `CO[C@H]1O[C@H](CO)[C@@H](OC(=O)Nc2ccc(C(F)(F)F)cc2)[C@H](OC(=O)Nc2ccc3c(c2)OCO3)[C@H]1OC(=O)Nc1ccc2c(c1)OCO2` was 14.9 (active). As for `CN1C2C=C(CCCO)C(C3C(=O)N(C(N)=O)C(=O)C32)C1c1cccs1` (stereo not drawn), the z-score is 0.689. On the same count and under the same terms, in the case of `COC(=O)C(CC#Cc1ccc2c(c1)[C@]1(C(=O)N2)[C@H](C(=O)O)[C@H]2C(=O)O[C@H](c3ccccc3)[C@H](c3ccccc3)N2[C@@H]1c1ccccc1OCCO)C(=O)OC` it was -1.17; in that of `CC(C)CCC[C@@H](C)[C@H]1CC[C@@]2(C)C3=C(CC[C@]12C)[C@@]1(C)CC[C@H](OC(=O)c2ccc(Br)cc2)C(C)(C)C1CC3` (stereo partly drawn), -0.346; in that of `Cc1ccc(S[C@]2(C(=O)NCCN3CCOCC3)CC(=O)N(Cc3ccccc3C(F)(F)F)[C@@H]2c2ccc(CO)cc2I)cc1`, 0.176. The same measure, in the same setting: the value for `CCCCN1CC=CC23O[C@@H]4C=CCOC(=O)[C@@H]4[C@H]2C(=O)N(CCCO)[C@@H]3C1=O` (stereo partly drawn) was -0.191; that for `C=C[C@@H](C)[C@H](OC(=O)Nc1ccc(SC)cc1)c1ccc(OCCO)cc1` was -0.32. As for `O=c1cccc(-c2cccc(Cl)c2)o1`, the z-score is 5.45. Still for that read-out and setting: the value for `Cc1ccc(S[C@]2(C(=O)NCC(F)(F)F)CC(=O)N(Cc3ccccc3)[C@@H]2c2ccc(CO)cc2)cc1` was -0.711; that for `COc1ccc([Si](C)(C)[C@H]2[C@H](CC(=O)N3Cc4ccccc4C[C@H]3CO)O[C@@]3(C(=O)N(Cc4cccc(N5CCCCC5=O)c4)c4ccccc43)[C@@H]2C)cc1` was 0.925; that for `O=C1OCC=C[C@H]2OC34C=CCN(Cn5nnc6ccccc65)C(=O)[C@H]3N(CCCCCCO)C(=O)[C@@H]4[C@@H]12` (stereo partly drawn) was -0.66. Same read-out and setting: in the case of `COCCOC(=O)N1C(=O)[C@@]2(c3cc(C#Cc4ccc(OC)cc4)ccc31)[C@H](C(=O)N1CCN(c3ncccn3)CC1)[C@H]1C(=O)O[C@H](c3ccccc3)[C@H](c3ccccc3)N1[C@@H]2c1ccccc1OCCO` it was 7.9. Turning to `O=C1C2C=CC(C(O)c3cc(C(F)(F)F)cc(C(F)(F)F)c3)N(Nc3ccc([N+](=O)[O-])cc3)C2C(=O)N1c1ccccc1` (stereo not drawn), the z-score is 33.4 (active).

In the case of `CCOC(=O)C[C@H]1[C@H](OC(=O)Cc2ccc3c(c2)OCO3)[C@@H](NC(=O)Cc2ccc(OC)cc2)c2cc(OCCCO)ccc2N1C(=O)c1ccccc1`, the z-score was 0.234. On the same count and under the same terms, in the case of `O=C1NCC(=O)N2[C@@H]1C[C@@H](C(=O)O)[C@H]2c1ccc(O)cc1` it was 0.318; in that of `C=C(COC)/C(=C/C[C@@H](OC(=O)c1ccncc1)c1cccc(OCCO)c1)c1cnc2ccccc2c1`, -3.52; in that of `CCOC(=O)C[C@H]1[C@H](OC(=O)c2ccccc2-c2ccccc2)[C@@H](NC(=O)c2ccc3ccccc3n2)c2cc(OCCCO)ccc2N1C(=O)c1ccc2ccccc2n1`, -0.299. On to `[N-]=[N+]=NCc1ccccc1C[C@]1(C(=O)NCC(O)CO)N=C(c2ccc(OCCCO)cc2)O[C@H]1c1ccccc1CN=[N+]=[N-]` (stereo partly drawn), for which the z-score was 1.48. `C[n+]1ccc(CCCO)cc1`: the z-score was 0.316. Same read-out and setting: in the case of `CCCC[C@@H]1C[C@H]1[C@@H](NC(=O)c1ccccc1)c1ccc(Cl)cc1` it was -2.01; in that of `C=C(CCCC)/C(=C/C[C@@H](OC(C)=O)c1ccc(CO)o1)c1cc(C(=O)OC)ccc1OC`, 0.28. On the same count and under the same terms, the value for `CC(C)OC(=O)CC(=O)CC(O)c1cccc(C#N)c1` (stereo not drawn) was -1.66; that for `COC(=O)[C@@]1(Cc2ccccc2)[C@H]2c3cc(C(=O)N4CCCC4)[nH]c3C[C@H]2CN1C(=O)c1ccccc1` was 0.0237; that for `COc1c(C)cc(-c2cc3c(c(-c4ccccc4)n2)[Si](C(C)C)(C(C)C)OC3)cc1C` was -0.275.

Take `C=CC[C@@]1(C(=O)N2CCCCC2)N=C(c2ccc(OCCCO)cc2)O[C@@H]1c1ccccc1`: the z-score was -1.18. On the same count and under the same terms, the value for `CN(C)CCCNC(=O)[C@@H]1c2ccccc2C(=O)N(Cc2ccc(OC(F)(F)F)cc2)[C@H]1c1ccc(CO)cc1` was -1.41.
